Pf apPOL block: Pf-apPOL inhibitors, biochemical, fluorescence | inhibition, % at 10 µM | Recombinant Pf-apPOL, molecular beacon fluorescence, 1.5 h | 210,000 tested, 0.25% active
mHTT-CaM PPI inh: mutant huntingtin-calmodulin interaction inhibitors – biochemical, AlphaScreen, primary screen; AlphaScreen His-mHTT/GST-CaM binding, luminescence; inhibition, % at 15 µM; 190,000 tested, 3.6% active
Target sequence (P42858 whole entry, looked up, change not shown): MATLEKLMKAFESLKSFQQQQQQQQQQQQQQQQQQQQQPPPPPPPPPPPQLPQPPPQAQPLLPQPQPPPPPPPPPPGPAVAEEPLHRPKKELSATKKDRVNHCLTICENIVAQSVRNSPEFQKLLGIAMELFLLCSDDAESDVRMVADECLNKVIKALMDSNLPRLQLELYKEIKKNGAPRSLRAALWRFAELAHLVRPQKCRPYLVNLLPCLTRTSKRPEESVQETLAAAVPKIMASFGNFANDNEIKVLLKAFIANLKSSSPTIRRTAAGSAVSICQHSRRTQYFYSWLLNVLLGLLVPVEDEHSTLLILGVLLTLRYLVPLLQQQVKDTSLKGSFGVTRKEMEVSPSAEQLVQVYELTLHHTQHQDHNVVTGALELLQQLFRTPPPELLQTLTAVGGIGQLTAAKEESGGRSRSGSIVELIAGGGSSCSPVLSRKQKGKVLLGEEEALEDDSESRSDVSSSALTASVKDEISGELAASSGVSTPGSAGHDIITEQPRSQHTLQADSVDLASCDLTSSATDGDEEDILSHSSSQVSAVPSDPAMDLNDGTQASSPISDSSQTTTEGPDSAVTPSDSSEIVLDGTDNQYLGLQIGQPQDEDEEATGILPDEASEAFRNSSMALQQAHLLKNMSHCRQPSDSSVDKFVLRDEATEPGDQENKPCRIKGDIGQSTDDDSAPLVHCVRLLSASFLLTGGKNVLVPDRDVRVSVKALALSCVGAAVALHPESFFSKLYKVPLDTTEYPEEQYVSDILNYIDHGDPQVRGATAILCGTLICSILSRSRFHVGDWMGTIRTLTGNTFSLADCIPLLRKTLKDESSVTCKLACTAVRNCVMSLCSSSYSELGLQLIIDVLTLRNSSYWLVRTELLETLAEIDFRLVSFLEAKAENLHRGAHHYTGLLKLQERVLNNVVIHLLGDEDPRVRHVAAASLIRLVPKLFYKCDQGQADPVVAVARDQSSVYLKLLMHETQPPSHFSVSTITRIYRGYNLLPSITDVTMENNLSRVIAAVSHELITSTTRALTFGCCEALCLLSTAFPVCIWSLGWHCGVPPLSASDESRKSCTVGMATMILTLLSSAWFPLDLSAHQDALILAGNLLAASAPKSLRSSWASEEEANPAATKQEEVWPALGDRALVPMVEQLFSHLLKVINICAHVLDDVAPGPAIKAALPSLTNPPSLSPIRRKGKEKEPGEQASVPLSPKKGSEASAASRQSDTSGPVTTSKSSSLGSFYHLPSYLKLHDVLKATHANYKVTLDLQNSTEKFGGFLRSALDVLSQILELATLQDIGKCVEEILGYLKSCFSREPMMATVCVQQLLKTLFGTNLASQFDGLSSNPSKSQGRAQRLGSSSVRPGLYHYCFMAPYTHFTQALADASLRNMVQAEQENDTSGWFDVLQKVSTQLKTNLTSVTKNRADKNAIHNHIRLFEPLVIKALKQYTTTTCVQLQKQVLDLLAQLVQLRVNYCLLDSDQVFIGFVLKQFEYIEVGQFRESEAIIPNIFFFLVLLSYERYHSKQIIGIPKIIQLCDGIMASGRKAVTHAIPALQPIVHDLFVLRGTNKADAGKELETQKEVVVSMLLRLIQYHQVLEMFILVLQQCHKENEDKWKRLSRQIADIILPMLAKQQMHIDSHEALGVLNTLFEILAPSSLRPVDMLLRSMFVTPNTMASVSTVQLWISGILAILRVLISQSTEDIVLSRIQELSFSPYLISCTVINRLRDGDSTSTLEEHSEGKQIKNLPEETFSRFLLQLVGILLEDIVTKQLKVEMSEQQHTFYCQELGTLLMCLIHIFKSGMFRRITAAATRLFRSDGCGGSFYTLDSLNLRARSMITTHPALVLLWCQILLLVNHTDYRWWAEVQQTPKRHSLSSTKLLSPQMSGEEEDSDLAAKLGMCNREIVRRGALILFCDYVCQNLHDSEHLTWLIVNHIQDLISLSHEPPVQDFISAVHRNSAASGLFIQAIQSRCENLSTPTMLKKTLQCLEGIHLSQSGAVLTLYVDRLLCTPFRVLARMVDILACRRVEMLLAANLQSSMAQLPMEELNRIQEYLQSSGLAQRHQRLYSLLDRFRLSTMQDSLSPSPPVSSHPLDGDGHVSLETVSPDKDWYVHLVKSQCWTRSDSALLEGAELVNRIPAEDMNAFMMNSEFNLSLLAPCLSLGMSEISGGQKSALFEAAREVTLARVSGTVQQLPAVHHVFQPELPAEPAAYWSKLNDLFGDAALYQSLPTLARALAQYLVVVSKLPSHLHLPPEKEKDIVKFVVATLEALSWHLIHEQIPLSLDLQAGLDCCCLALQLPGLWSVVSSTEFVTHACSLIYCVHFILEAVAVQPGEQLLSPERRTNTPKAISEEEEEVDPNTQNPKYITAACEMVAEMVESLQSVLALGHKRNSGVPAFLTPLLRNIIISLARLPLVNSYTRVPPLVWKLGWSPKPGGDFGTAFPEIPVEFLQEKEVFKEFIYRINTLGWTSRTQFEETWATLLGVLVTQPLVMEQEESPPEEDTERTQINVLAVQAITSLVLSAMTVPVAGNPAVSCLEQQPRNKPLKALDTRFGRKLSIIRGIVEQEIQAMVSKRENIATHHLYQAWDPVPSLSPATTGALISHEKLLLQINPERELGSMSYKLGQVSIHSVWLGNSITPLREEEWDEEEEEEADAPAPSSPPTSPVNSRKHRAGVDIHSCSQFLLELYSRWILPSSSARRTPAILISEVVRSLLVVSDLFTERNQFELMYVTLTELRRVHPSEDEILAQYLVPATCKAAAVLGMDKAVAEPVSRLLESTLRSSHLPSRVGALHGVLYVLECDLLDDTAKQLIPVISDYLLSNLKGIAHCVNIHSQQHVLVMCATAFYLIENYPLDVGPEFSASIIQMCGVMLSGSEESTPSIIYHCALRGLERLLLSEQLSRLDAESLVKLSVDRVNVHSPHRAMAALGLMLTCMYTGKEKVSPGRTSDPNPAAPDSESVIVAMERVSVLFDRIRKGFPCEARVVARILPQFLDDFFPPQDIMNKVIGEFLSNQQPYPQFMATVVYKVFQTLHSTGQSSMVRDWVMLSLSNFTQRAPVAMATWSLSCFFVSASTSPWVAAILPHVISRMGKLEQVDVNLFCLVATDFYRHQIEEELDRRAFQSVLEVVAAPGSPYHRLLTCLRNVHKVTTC
Of the large screens only hits and unclear results are named; the others gave an inactive call. Only a selection was taken, and hits are over-represented in it overall. Cut-off read from the data, not from the text of the source: active = inhibition above about 50%; inactive = the rest.

COc1cc(C2C3=C(Nc4c2c(=O)[nH]c(=O)n4C)c2ccccc2C3=O)ccc1O (centres undefined)	none
COc1ccc(NC(=O)CCN2C(=O)c3ccncc3C2=O)cc1Cl	none
Cc1ccc(NC(=O)CN(C)S(=O)(=O)c2ccc3[nH]c4c(c3c2)CCCC4)nc1	none
COc1ccc(-c2c([C@H]3[C@@H]4C=CCC[C@@]4(C)C(=O)N3Cc3ccccc3)ccc3ccccc23)cc1OC	mHTT-CaM PPI inh 100
Cc1ccc(/C=C2/N=C(c3c(-c4ccccc4)noc3C)OC2=O)cc1	none
O=[N+]([O-])c1cc(SCc2ccco2)c2c(C3OCCO3)nn(-c3ccccc3)c2c1	mHTT-CaM PPI inh 78
O=C(NCCc1ccsc1)c1ccc(Br)o1	none
COc1cc(C2=N/C(=C\C=C\c3ccccc3)C(=O)O2)cc(OC)c1OC	mHTT-CaM PPI inh 61.0
COc1ccc(C2/C=C\CN(S(=O)(=O)c3ccc(-c4ccccc4)cc3)CC(=O)N2Cc2ccc(F)cc2)cc1 (centres undefined)	none
O=C(NC1CCCCC1)N1CCC(CCNS(=O)(=O)c2cccc(Cl)c2)CC1	none
O=C(c1ccc2cc[nH]c2c1)N1CCN(c2cc(-c3cccnc3)[nH]n2)CC1	none
COc1ccc(C)cc1NC(=O)CN1CCC(c2nc(-c3ccccc3)no2)CC1	none
c1ccc(Nc2nc(-c3cccnc3)cs2)nc1	none
Cc1c(Cl)cccc1NC(=O)c1ccc([N+](=O)[O-])o1	none
CC(C)(C)C1CC=C2C(C#N)=C(N)C(C#N)(C#N)C(c3ccccc3)C2C1 (centres undefined)	none
CC1(C)C2CCC1(C)C(OCC(O)CN1CCN(c3ccccc3)CC1)C2 (centres undefined)	mHTT-CaM PPI inh 51.7
COc1ccc(C(C)NC(=O)CN(c2ccc([N+](=O)[O-])cc2)S(=O)(=O)c2ccccc2)cc1 (centres undefined)	none
CN(C)N1C(=O)c2ccccc2C1=O	none
Nc1cc2c(cc1[N+](=O)[O-])OCO2	none
O=C(c1cccs1)N1CCN(c2ccc3nnc(-c4ccco4)n3n2)CC1	mHTT-CaM PPI inh 56
CC(C)c1ccc(/C=C2\Sc3ccccc3C2=O)cc1[N+](=O)[O-]	none
O=C(c1ccc(Cl)cc1)N1N=C(c2ccc([N+](=O)[O-])cc2)CC1(O)C(F)(F)F (centres undefined)	mHTT-CaM PPI inh 51
COC(=O)c1cccc(C(=O)Nc2ccc(C)cc2Cl)n1	none
O=C(Cc1csc(NC(=O)c2cnccn2)n1)NCCc1c[nH]c2ccccc12	mHTT-CaM PPI inh 53
O=C(CSc1ccc(-n2ccnc2)nn1)NCc1cccs1	none
CC(C)(C)c1cc(C(=O)O)cc(C(C)(C)C)c1O	none
CCN1CCn2cc(C(=O)NCc3ccc(C(F)(F)F)cc3)nc2C1	mHTT-CaM PPI inh 97.1
CCN(CCNC(=O)c1ccc2[nH]c3c(c2c1)CN(C(C)=O)CC3)c1ccccc1	mHTT-CaM PPI inh 67.6
O=C(c1cc2ccccc2[nH]1)N1CCC2(C1)NC(=O)N(Cc1ccc(F)cc1)C2=O (centres undefined)	none
Cc1ccccc1NC(=O)C1CC(=O)N(CCc2c[nH]c3ccc(Cl)cc23)C1 (centres undefined)	mHTT-CaM PPI inh 56.1
COc1ccccc1C1C=C(c2ccc(Br)cc2)Nc2nnnn21 (centres undefined)	none
O=C(O)c1ccc(CN2CCOCC2)cc1	none
O=S(=O)(Nc1ccc2c(c1)oc1ccccc12)c1ccc2ccccc2c1	mHTT-CaM PPI inh 76.7 (no result: Pf apPOL block)
COc1ccc(S(=O)(=O)N=C2C(C)=CC(=O)C(S(=O)(=O)c3ccccc3)=C2C)cc1	none
CCn1c(=O)c(C(=O)N2CCCC2)nc2cc(C)c(C)cc21	none
Cc1cccc(C2=N[C@@H](CC(C)C)CO2)c1	none
O=C1OCCN1C(=O)[C@H]1[C@H](c2ccc([N+](=O)[O-])cc2)C(c2cccc(Cl)c2)=NN1c1ccc(Br)cc1	none
COc1ccc(C2=N/C(=C\c3ccccc3)C(=O)O2)c(Cl)c1	none
COc1ccccc1CN1CCc2nc(Nc3ccc(F)cc3F)ncc2C1	none
O=C(NC(Nc1ccc([N+](=O)[O-])cc1)C(Cl)(Cl)Cl)c1cccc(Cl)c1 (centres undefined)	mHTT-CaM PPI inh 100
COc1ccc(NC(=O)C2CC(c3ccc(OC)c(OC)c3)=NO2)cc1OC (centres undefined)	none
CC(O)(CNS(=O)(=O)c1ccc(Cl)s1)c1cccs1 (centres undefined)	none
N#Cc1cc2c(nc1SCC(=O)c1ccc(Br)cc1)CCC2	none
Cc1cc(C)n2nc(SCc3c(F)cccc3Cl)nc2n1	none
COc1cc2c(cc1OC)C(C(=O)N(C)c1ccc(Cl)cc1)C(c1cccnc1)N(C)C2=O (centres undefined)	none
O=C1S/C(=C\c2ccccc2F)C(=O)N1CNc1cccc([N+](=O)[O-])c1	none
O=C(Nc1nnc(C2CC(=O)N(c3ccc(F)cc3)C2)o1)c1ccc(F)cc1 (centres undefined)	none
COc1ccc(OC)c(-c2cc(C(=O)NCc3cccs3)n(C)n2)c1	none
CC(CCC(=O)N=Nc1c(O)[nH]c2c(Cl)cc(Cl)cc12)C1CCC2C3C(O)CC4CC(O)CCC4(C)C3CCC12C (centres undefined)	mHTT-CaM PPI inh 66.9
O=C(Cn1ccc2ccccc21)N1CC(c2nc(-c3cccc(Cl)c3)no2)C1	mHTT-CaM PPI inh 60
Cn1c(=O)c(NCCc2ccc(Cl)cc2)nc2ccncc21	none
COc1c(C(C)C)cc(NC(C)=O)cc1C(C)C	none
COc1cccc(/C=C2/C(=O)N(c3ccccc3)N=C2C)c1O	mHTT-CaM PPI inh 73
O=C(O)c1ccccc1Nc1ccnc(N2CCOCC2)n1	none
Cc1ccccc1CC(=O)Nc1nnc(C2CC(=O)N(c3ccc(Cl)cc3)C2)o1 (centres undefined)	mHTT-CaM PPI inh 88
Cc1cc(C)c2c(=O)n(C(=O)c3cccs3)sc2n1	Pf apPOL block 100.0 (no result: mHTT-CaM PPI inh)
CCOC(=O)CC(=O)CSc1ccc2nnc(-c3ccccn3)n2n1	mHTT-CaM PPI inh 83.1
CC1CCCC(NC(=O)c2c[nH]c3ccc(S(=O)(=O)N4CCOCC4)cc3c2=O)C1C (centres undefined)	none
CCc1ccc(NC(=O)c2cc3c(CO)cnc(C)c3oc2=Nc2cc(OC)ccc2OC)cc1	none
COc1ccc2c(c1)c(=O)c1ccccc1n2CC(=O)Nc1cccc(C(F)(F)F)c1	mHTT-CaM PPI inh 54
CC(C)CNC(=O)c1cncc(-c2ccc(F)cc2F)c1	none
CCS(=O)(=O)c1ccc(-c2nnc(NC(=O)C3CCCN(S(C)(=O)=O)C3)o2)cc1 (centres undefined)	none
CC(=O)Nc1ccc(S(=O)(=O)Nc2ccc3c(c2)oc2ccccc23)cc1	none
O=C1c2ccccc2NC(c2cccc(C(F)(F)F)c2)N1c1ccccc1 (centres undefined)	none
O=C(c1ccccc1)N1CCC2(CC1)NC(=O)N(Cc1ccc(F)cc1)C2=O	none
Cc1nc(SC=CC(=O)c2ccccc2)c(C#N)c(C)c1C	none (no result: mHTT-CaM PPI inh)
Nc1cc(Cl)c(Oc2cccc(Cl)c2Cl)cc1[N+](=O)[O-]	mHTT-CaM PPI inh 97

Bioassay records: PubChem BioAssay, University of Kansas High Throughput Screening Laboratory
